In PubChem BioAssay (NCATS):
Inconclusive results are not listed. The source made the active and inactive calls. The call rests on the fitted dose curve; in most records, active means well fitted cell-killing curve with a large enough effect; inconclusive means small, poorly fitted or top-dose-only effect, or effect the other way; inactive means flat fitted curve, though single readings scatter.

Assays:
Assay in all cases: Primary qHTS to identify gynecologic anti-cancer compounds using libraries of approved drugs and bioactive compounds (AID 1345084); further: nearly all actives have a fitted effect of over 55% in size
C33A = conditions: Gynecologic cancer cell panel viability, ATPlite luminescence, 48 h; series mostly up to 57.5 µM
Procedure, shortened: (§1)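 In this quantitative HTS, cell killing is estimated from loss of ATP-dependent luciferase light. Cells see five compound concentrations over a 48 h exposure.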

CAOV3 = conditions: Gynecologic cancer cell panel viability, ATPlite luminescence, 48 h; series mostly up to 57.5 µM
Procedure, shortened: as §1

CASKI = conditions: Gynecologic cancer cell panel viability, ATPlite luminescence, 48 h; series mostly up to 57.5 µM
Procedure, shortened: as §1

Es-2 = conditions: Gynecologic cancer cell panel viability, ATPlite luminescence, 48 h; series mostly up to 57.5 µM
Procedure, shortened: as §1

HeLa = conditions: Gynecologic cancer cell panel viability, ATPlite luminescence, 48 h; series mostly up to 57.5 µM
Procedure, shortened: as §1

Hek293T = conditions: Gynecologic cancer cell panel viability, ATPlite luminescence, 48 h, control line for the selectivity index; series mostly up to 57.5 µM
Procedure, shortened: as §1

JEG-3 = conditions: Gynecologic cancer cell panel viability, ATPlite luminescence, 48 h; series mostly up to 57.5 µM
Procedure, shortened: as §1

OV90 = conditions: Gynecologic cancer cell panel viability, ATPlite luminescence, 48 h; series mostly up to 57.5 µM
Procedure, shortened: as §1

PA-1 = conditions: Gynecologic cancer cell panel viability, ATPlite luminescence, 48 h; series mostly up to 57.5 µM
Procedure, shortened: as §1

SKOV3 = conditions: Gynecologic cancer cell panel viability, ATPlite luminescence, 48 h; series mostly up to 57.5 µM
Procedure, shortened: as §1
On the % scale 0 is the no-effect control and ±100 the full control effect.

Cc1cc2nc3c(=O)[nH]c(=O)nc-3n(C[C@H](O)[C@H](O)[C@H](O)CO)c2cc1C
inactive: Potency (C33A) | Potency (CAOV3) | Potency (CASKI) | Potency (Es-2) | Potency (HeLa) | Potency (Hek293T) | Potency (JEG-3) | Potency (OV90) | Potency (PA-1) | Potency (SKOV3)

O=C(O)CC(O)C(=O)O (stereo not given)
inactive: Potency (C33A) | Potency (CAOV3) | Potency (CASKI) | Potency (Es-2) | Potency (HeLa) | Potency (Hek293T) | Potency (JEG-3) | Potency (OV90) | Potency (PA-1) | Potency (SKOV3)

O=c1[nH]c(=O)c2[nH]c(=O)[nH]c2[nH]1
inactive: activity change, negative = cytotoxicity (C33A) -3.59% [at 11.6 µM] | activity change, negative = cytotoxicity (CAOV3) 6.78% [at 11.6 µM] | activity change, negative = cytotoxicity (CASKI) -0.141% [at 11.6 µM] | activity change, negative = cytotoxicity (Es-2) -0.66% [at 11.6 µM] | activity change, negative = cytotoxicity (HeLa) 4.95% [at 11.6 µM] | activity change, negative = cytotoxicity (Hek293T) 6.53% [at 11.6 µM] | activity change, negative = cytotoxicity (JEG-3) 3.26% [at 11.6 µM] | activity change, negative = cytotoxicity (OV90) 21.7% [at 11.6 µM] | activity change, negative = cytotoxicity (PA-1) 8.45% [at 11.6 µM] | activity change, negative = cytotoxicity (SKOV3) -14.3% [at 11.6 µM]

CCN(CC)C(=O)Nc1ccc(OCC(O)CNC(C)(C)C)c(C(C)=O)c1 (stereo not given)
inactive: Potency (C33A) | Potency (CAOV3) | Potency (CASKI) | Potency (Es-2) | Potency (HeLa) | Potency (Hek293T) | Potency (JEG-3) | Potency (OV90) | Potency (PA-1) | Potency (SKOV3)

COc1ccccc1O
inactive: Potency (C33A) | Potency (CAOV3) | Potency (CASKI) | Potency (Es-2) | Potency (HeLa) | Potency (Hek293T) | Potency (JEG-3) | Potency (OV90) | Potency (PA-1) | Potency (SKOV3)

NC(=O)c1ncn([C@@H]2O[C@H](CO)[C@@H](O)[C@H]2O)c1N
inactive: Potency (C33A) | Potency (CAOV3) | Potency (CASKI) | Potency (Es-2) | Potency (HeLa) | Potency (Hek293T) | Potency (JEG-3) | Potency (OV90) | Potency (PA-1) | Potency (SKOV3)

COC(=O)[C@H]1[C@H]2C[C@@H]3c4[nH]c5cc(OC)ccc5c4CCN3C[C@H]2C[C@@H](OC(=O)COc2ccc(OC)cc2)[C@@H]1OC
inactive: Potency (C33A) | Potency (CAOV3) | Potency (CASKI) | Potency (Es-2) | Potency (HeLa) | Potency (Hek293T) | Potency (JEG-3) | Potency (OV90) | Potency (PA-1) | Potency (SKOV3)

N[C@@H](CSCCCO)C(=O)O
inactive: Potency (C33A) | Potency (CAOV3) | Potency (CASKI) | Potency (Es-2) | Potency (HeLa) | Potency (Hek293T) | Potency (JEG-3) | Potency (OV90) | Potency (PA-1) | Potency (SKOV3)

OC[C@H]1O[C@@H](O[C@@H]2[C@@H](CO)O[C@](O)(CO)[C@H]2O)[C@H](O)[C@@H](O)[C@H]1O
inactive: Potency (C33A) | Potency (CAOV3) | Potency (CASKI) | Potency (Es-2) | Potency (HeLa) | Potency (Hek293T) | Potency (JEG-3) | Potency (OV90) | Potency (PA-1) | Potency (SKOV3)

NCC(=O)CCC(=O)O
inactive: Potency (C33A) | Potency (CAOV3) | Potency (CASKI) | Potency (Es-2) | Potency (HeLa) | Potency (Hek293T) | Potency (JEG-3) | Potency (OV90) | Potency (PA-1) | Potency (SKOV3)

CC1=C(CC(=O)O)c2cc(F)ccc2/C1=C\c1ccc(S(C)(=O)=O)cc1
inactive: Potency (C33A) | Potency (CAOV3) | Potency (CASKI) | Potency (Es-2) | Potency (HeLa) | Potency (Hek293T) | Potency (JEG-3) | Potency (OV90) | Potency (PA-1) | Potency (SKOV3)

CS(=O)(=O)c1ccc([C@@H](O)[C@@H](CF)NC(=O)C(Cl)Cl)cc1
inactive: Potency (C33A) | Potency (CAOV3) | Potency (CASKI) | Potency (Es-2) | Potency (HeLa) | Potency (Hek293T) | Potency (JEG-3) | Potency (OV90) | Potency (PA-1) | Potency (SKOV3)

CNC(=O)Oc1ccc2c(c1)[C@]1(C)CCN(C)[C@@H]1N2C
inactive: Potency (C33A) | Potency (CAOV3) | Potency (CASKI) | Potency (Es-2) | Potency (HeLa) | Potency (Hek293T) | Potency (JEG-3) | Potency (OV90) | Potency (PA-1) | Potency (SKOV3)

C[C@H](N)[C@H](O)c1cccc(O)c1
inactive: Potency (C33A) | Potency (CAOV3) | Potency (CASKI) | Potency (Es-2) | Potency (HeLa) | Potency (Hek293T) | Potency (JEG-3) | Potency (OV90) | Potency (PA-1) | Potency (SKOV3)

Nc1ccc(S(=O)(=O)NC(=O)c2ccccc2)cc1
inactive: Potency (C33A) | Potency (CAOV3) | Potency (CASKI) | Potency (Es-2) | Potency (HeLa) | Potency (Hek293T) | Potency (JEG-3) | Potency (OV90) | Potency (PA-1) | Potency (SKOV3)

CN(C)CCOC(C)(c1ccccc1)c1ccccn1 (stereo not given)
inactive: Potency (C33A) | Potency (CAOV3) | Potency (CASKI) | Potency (Es-2) | Potency (HeLa) | Potency (Hek293T) | Potency (JEG-3) | Potency (OV90) | Potency (PA-1) | Potency (SKOV3)

CCCCOc1cc(C(=O)OCCN(CC)CC)ccc1N
inactive: Potency (C33A) | Potency (CAOV3) | Potency (CASKI) | Potency (Es-2) | Potency (HeLa) | Potency (Hek293T) | Potency (JEG-3) | Potency (OV90) | Potency (PA-1) | Potency (SKOV3)

C[C@@H]1CC[C@@]2(OC1)O[C@H]1C[C@H]3[C@@H]4CC[C@H]5C[C@@H](O)CC[C@]5(C)[C@H]4CC(=O)[C@]3(C)[C@H]1[C@@H]2C
inactive: activity change, negative = cytotoxicity (C33A) -0.977% [at 6.55 µM] | activity change, negative = cytotoxicity (CAOV3) -7.17% [at 6.55 µM] | activity change, negative = cytotoxicity (CASKI) 7.56% [at 6.55 µM] | activity change, negative = cytotoxicity (Es-2) -0.456% [at 6.55 µM] | activity change, negative = cytotoxicity (HeLa) 1.36% [at 6.55 µM] | activity change, negative = cytotoxicity (Hek293T) 7.28% [at 6.55 µM] | activity change, negative = cytotoxicity (JEG-3) -0.879% [at 6.55 µM] | activity change, negative = cytotoxicity (OV90) 12.9% [at 6.55 µM] | activity change, negative = cytotoxicity (PA-1) 9.38% [at 6.55 µM] | activity change, negative = cytotoxicity (SKOV3) 8.75% [at 6.55 µM]

CCCCC/C(C=O)=C\c1ccccc1
inactive: Potency (C33A) | Potency (CAOV3) | Potency (CASKI) | Potency (Es-2) | Potency (HeLa) | Potency (Hek293T) | Potency (JEG-3) | Potency (OV90) | Potency (PA-1) | Potency (SKOV3)

CO/N=C(\C(=O)N[C@@H]1C(=O)N2C(C(=O)O)=C(CSc3nc(=O)c(O)nn3C)CS[C@H]12)c1csc(N)n1
inactive: Potency (C33A) | Potency (CAOV3) | Potency (CASKI) | Potency (Es-2) | Potency (HeLa) | Potency (Hek293T) | Potency (JEG-3) | Potency (OV90) | Potency (PA-1) | Potency (SKOV3)

CC(C)(C)C(=O)NCCCC(=O)O
inactive: Potency (C33A) | Potency (CAOV3) | Potency (CASKI) | Potency (Es-2) | Potency (HeLa) | Potency (Hek293T) | Potency (JEG-3) | Potency (OV90) | Potency (PA-1) | Potency (SKOV3)
